In ChEMBL document CHEMBL2218924, “A broad activity screen in support of a chemogenomic map for kinase signalling research and drug discovery” (Biochem J, 2013) one finds residual activity data, which are given here for 16 compounds.

Test [1] deals with Tyrosine-protein kinase Fer (Homo sapiens) (UniProt P16591). The note with it: at 10 µM.
In test [2] the target is Tyrosine-protein kinase Fes/Fps (Homo sapiens) (UniProt P07332). The note with it: at 1 µM.
For test [3] the target is unchanged. Conditions: at 10 µM.
Test [4] has as its target Tyrosine-protein kinase Fgr (Homo sapiens) (UniProt P09769). Conditions: at 1 µM.
Test [5] has the same target. Conditions: at 10 µM.
Test [6] deals with Vascular endothelial growth factor receptor 1 (Homo sapiens) (UniProt P17948). Conditions: at 1 µM.
Test [7] has the same target. Conditions: at 10 µM.
The target in test [8] is Receptor-type tyrosine-protein kinase FLT3 (Homo sapiens) (UniProt P36888). Conditions: at 1 µM.
For test [9] the target is unchanged. Conditions: at 10 µM.
The target of test [10] is Vascular endothelial growth factor receptor 3 (Homo sapiens) (UniProt P35916). The note with it: at 1 µM.
Chain of Vascular endothelial growth factor receptor 3 (Homo sapiens) (P35916 whole entry): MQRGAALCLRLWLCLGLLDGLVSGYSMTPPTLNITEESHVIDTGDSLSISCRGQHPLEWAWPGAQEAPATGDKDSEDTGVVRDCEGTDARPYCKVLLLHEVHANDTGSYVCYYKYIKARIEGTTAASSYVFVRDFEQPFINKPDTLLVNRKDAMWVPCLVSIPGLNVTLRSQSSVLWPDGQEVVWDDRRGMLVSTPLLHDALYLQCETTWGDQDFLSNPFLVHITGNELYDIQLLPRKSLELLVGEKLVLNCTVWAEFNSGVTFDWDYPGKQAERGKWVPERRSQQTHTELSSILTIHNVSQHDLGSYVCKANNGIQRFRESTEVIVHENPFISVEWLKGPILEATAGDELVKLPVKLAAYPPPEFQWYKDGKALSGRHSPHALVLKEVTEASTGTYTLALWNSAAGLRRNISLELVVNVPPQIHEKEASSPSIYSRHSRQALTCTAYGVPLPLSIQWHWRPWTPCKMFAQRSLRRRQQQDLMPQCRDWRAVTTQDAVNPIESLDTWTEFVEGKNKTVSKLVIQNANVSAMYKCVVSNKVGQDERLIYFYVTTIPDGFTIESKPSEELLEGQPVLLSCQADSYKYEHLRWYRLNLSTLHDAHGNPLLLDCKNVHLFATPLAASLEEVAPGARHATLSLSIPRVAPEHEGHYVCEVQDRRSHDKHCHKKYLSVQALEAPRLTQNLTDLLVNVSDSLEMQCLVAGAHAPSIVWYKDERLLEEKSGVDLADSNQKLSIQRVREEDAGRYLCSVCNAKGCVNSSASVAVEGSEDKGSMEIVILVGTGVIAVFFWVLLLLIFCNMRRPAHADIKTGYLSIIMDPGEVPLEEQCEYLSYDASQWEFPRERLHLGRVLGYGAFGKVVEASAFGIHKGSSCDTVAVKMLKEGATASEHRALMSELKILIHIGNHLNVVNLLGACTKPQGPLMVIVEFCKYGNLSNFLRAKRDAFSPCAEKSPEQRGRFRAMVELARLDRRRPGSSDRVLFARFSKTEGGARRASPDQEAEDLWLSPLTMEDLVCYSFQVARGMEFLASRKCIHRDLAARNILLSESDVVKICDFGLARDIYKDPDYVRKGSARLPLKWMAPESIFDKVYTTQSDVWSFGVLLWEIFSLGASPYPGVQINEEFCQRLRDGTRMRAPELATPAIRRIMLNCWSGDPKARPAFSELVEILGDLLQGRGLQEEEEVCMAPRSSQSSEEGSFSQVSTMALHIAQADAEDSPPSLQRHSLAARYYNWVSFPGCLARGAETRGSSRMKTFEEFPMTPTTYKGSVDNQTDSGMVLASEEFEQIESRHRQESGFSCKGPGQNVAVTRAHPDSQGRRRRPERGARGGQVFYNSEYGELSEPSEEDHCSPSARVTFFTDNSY

Chain of Receptor-type tyrosine-protein kinase FLT3 (Homo sapiens) (P36888 whole entry): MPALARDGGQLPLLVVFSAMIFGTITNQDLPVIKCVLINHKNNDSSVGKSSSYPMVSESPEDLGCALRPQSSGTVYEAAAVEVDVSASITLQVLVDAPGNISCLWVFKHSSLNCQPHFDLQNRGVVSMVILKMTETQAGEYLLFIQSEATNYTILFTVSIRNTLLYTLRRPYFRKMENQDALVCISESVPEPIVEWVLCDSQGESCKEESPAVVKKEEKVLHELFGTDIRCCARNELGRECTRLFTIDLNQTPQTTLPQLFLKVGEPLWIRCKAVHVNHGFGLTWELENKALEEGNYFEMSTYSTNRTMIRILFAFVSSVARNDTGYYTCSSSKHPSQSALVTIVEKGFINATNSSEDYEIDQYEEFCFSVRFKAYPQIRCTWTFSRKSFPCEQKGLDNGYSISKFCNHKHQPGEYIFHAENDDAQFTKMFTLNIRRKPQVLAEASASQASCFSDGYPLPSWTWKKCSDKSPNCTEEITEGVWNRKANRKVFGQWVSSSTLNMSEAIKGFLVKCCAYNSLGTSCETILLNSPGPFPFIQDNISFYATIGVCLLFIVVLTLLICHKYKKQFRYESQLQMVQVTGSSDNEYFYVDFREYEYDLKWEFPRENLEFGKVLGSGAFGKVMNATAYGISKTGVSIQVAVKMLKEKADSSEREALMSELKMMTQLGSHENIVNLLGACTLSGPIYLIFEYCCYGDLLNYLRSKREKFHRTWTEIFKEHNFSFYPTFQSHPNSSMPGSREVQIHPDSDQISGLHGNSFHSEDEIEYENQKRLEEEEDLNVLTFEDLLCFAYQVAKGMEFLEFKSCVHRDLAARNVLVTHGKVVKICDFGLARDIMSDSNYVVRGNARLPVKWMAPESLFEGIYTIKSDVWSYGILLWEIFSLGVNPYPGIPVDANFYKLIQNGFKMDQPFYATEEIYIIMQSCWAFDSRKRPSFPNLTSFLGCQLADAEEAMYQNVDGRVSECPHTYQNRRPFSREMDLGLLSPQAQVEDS
Chain of Tyrosine-protein kinase Fer (Homo sapiens) (P16591 whole entry, looked up): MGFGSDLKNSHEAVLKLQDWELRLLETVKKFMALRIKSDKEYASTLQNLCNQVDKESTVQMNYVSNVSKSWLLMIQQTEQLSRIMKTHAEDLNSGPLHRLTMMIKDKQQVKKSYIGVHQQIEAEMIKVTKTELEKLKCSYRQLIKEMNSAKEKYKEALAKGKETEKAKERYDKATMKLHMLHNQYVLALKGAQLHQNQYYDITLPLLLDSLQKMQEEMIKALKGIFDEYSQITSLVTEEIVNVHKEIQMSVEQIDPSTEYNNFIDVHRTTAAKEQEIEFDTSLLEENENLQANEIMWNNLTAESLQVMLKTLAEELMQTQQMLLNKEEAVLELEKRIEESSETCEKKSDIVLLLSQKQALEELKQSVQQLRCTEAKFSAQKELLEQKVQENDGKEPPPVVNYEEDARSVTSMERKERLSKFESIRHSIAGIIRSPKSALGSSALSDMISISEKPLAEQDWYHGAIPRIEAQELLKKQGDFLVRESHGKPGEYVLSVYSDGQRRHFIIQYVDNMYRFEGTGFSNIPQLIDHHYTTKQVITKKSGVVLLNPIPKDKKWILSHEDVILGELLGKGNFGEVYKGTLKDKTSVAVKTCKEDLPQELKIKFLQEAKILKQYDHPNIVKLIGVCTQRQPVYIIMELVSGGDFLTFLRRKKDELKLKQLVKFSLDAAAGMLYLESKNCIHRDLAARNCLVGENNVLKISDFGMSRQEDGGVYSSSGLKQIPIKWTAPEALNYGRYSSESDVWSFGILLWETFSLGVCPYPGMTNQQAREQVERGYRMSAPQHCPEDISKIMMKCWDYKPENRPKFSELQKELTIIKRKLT
Chain of Tyrosine-protein kinase Fes/Fps (Homo sapiens) (P07332 whole entry): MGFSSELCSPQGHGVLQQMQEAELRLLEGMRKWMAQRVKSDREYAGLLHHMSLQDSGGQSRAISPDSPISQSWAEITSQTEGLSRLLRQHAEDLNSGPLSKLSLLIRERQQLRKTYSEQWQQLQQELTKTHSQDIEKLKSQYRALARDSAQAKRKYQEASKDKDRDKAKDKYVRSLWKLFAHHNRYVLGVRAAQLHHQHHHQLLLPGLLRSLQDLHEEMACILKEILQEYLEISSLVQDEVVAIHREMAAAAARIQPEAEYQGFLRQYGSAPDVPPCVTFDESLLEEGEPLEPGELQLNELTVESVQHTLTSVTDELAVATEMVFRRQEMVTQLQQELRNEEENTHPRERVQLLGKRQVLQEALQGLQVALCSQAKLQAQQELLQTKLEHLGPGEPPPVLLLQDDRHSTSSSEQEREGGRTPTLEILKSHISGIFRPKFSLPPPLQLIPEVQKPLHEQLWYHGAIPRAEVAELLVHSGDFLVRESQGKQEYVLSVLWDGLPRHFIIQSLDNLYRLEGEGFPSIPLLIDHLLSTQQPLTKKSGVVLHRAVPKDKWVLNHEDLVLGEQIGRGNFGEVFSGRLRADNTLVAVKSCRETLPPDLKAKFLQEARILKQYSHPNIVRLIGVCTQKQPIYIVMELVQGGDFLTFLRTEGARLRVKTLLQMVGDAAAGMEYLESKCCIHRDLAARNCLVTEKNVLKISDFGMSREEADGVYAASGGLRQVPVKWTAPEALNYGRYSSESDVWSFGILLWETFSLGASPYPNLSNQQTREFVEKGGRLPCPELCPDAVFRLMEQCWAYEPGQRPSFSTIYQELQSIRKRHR
Chain of Tyrosine-protein kinase Fgr (Homo sapiens) (P09769 2-529 limits assumed): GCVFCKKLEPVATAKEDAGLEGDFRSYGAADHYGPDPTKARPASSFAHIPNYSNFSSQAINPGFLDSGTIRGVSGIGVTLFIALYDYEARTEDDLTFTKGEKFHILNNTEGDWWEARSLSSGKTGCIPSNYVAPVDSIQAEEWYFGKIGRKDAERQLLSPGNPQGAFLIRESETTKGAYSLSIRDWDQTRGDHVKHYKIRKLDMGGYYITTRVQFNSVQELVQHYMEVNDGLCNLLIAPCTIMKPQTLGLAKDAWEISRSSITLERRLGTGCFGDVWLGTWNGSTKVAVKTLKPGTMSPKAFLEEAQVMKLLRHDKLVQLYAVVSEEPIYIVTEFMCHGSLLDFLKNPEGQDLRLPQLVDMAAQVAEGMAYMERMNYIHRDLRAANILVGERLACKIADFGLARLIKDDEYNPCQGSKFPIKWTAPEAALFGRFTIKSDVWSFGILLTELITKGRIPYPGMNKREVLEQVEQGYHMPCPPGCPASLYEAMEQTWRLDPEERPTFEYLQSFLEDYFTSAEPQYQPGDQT

Take `O=c1c2ccccc2[nH]c(=S)n1CCN1CCC(=C(c2ccc(F)cc2)c2ccc(F)cc2)CC1`: the residual activity (in general, the signal under treatment as a percentage of the control signal) came out at 89% in test [1]; 117% in test [2]; 93% in test [3]; 110% in test [4]; 91% in test [5]; 97% in test [6]. Also, the residual activity in test [7] was 98%; in test [8] it was 81%; in test [9] it was 57%; in test [10] it was 89%.
In the case of `Oc1n[nH]c2nnc(-c3c(-c4ccccc4)nn4ccccc34)cc12`, the residual activity in [1] turned out to be 91%; in test [2], 92%; in test [3], 108%; in test [4] it was 89%; in test [5], 95%; in test [6] it was 86%. Besides, the residual activity in test [7] stood at 80%; in [8], 76%; in test [9] it was 63%; in test [10] it was 89%.
Take `CNc1cc2c(Nc3cccc(Br)c3)ncnc2cn1`: the residual activity is 90% in [1]; 116% in [2]; 92% in test [3]; 73% in test [4]; 60% in test [5]; 87% in [6]. Further, the residual activity in test [7] was 58%; in test [8] it was 119%; in test [9] it was 107%; in [10], 87%.
As for `Cn1cnc2cc3c(Nc4cccc(Br)c4)ncnc3cc21`, the residual activity in test [1] is 93%; in test [2], 132%; in [3], 83%; in test [4], 63%; in [5], 35%; in test [6], 43%. Also, the residual activity in [7] came out at 18%; in [8] it was 113%; in test [9], 58%; in test [10], 40%.
For the compound `O=C(O)c1ccc2c3c1cccc3c(=O)n1c3ccccc3nc21`, the residual activity in test [1] stood at 5%; in [2] it was 98%; in test [3], 71%; in test [4], 97%; in test [5], 87%; in test [6], 92%. Also, the residual activity is 81% in test [7], 50% in [8], 22% in [9] and 74% in [10].
With `O=C1Nc2ccccc2/C1=C1/Nc2ccccc2/C1=N\OCCC(O)CO` (stereo not given), the residual activity in test [1] was 35%; in [2] it was 71%; in test [3], 48%; in [4] it was 3%; in [5], 3%; in [6], 1%. Also, the residual activity in test [7] was 0%; in [8] it was 0%; in [9], 0%; in test [10], -1%.
With `O=C1c2ccccc2-[n+]2ccc3c([nH]c4ccccc43)c21`, the residual activity in test [1] amounted to 90%; in test [2], 89%; in [3], 88%; in [4] it was 92%; in test [5] it was 85%; in [6], 79%. The residual activity is 67% in test [7], 87% in test [8], 52% in test [9] and 76% in [10].
On to `CCC(=O)Nc1ccc2ncnc(Nc3cccc(Br)c3)c2c1`, for which the residual activity was found to be 91% in test [1]; 115% in test [2]; 78% in [3]; 102% in [4]; 76% in [5]; 86% in test [6]. For the same compound, the residual activity in test [7] amounted to 83%; in test [8], 120%; in test [9], 107%; in test [10] it was 85%.
As to `O=C1NC(=O)/C(=C/c2ccc3c(c2)OC(F)(F)O3)S1`, the residual activity in test [1] worked out at 86%; in [2] it was 128%; in [3], 90%; in test [4] it was 105%; in test [5], 101%; in test [6], 92%. For the same compound, the residual activity is 85% in test [7], 89% in test [8], 83% in test [9] and 98% in [10].
In the case of `N#Cc1cnc2cnc(NCc3cccnc3)cc2c1Nc1ccc(F)c(Cl)c1`, the residual activity in test [1] stood at 95%; in test [2] it was 19%; in [3], 12%; in test [4], 11%; in [5], 4%; in [6], 14%. Also, the residual activity in test [7] is 7%; in test [8] it was 2%; in [9] it was 0%; in test [10], 8%.
For `COc1ccc(OC)c2c(=S)c3ccccc3[nH]c12`, the residual activity in test [1] worked out at 92%; in [2], 89%; in [3] it was 103%; in [4], 94%; in [5], 99%; in [6], 90%. Moreover, the residual activity in test [7] was 77%; in test [8], 83%; in test [9], 73%; in [10], 89%.
In the case of `Nc1cccc(-c2cc3c(Oc4cccc(O)c4)ncnc3[nH]2)c1`, the residual activity worked out at 10% in [1]; 13% in test [2]; 1% in test [3]; 0% in test [4]; 2% in test [5]; 0% in test [6]. The residual activity in test [7] was 0%; in test [8], 22%; in test [9], 1%; in test [10], -1%.
On to `NC(=O)c1ccc2[nH]c(-c3ccc(Oc4ccc(Cl)cc4)cc3)nc2c1`, for which the residual activity in [1] is 89%; in test [2], 97%; in test [3], 87%; in [4], 99%; in test [5], 90%; in [6] it was 82%. In addition, the residual activity in test [7] stood at 39%; in test [8] it was 65%; in [9], 27%; in test [10] it was 69%.
Regarding `O=C1NC(=O)c2cc(Nc3ccc(F)cc3)c(Nc3ccc(F)cc3)cc21`, the residual activity turned out to be 86% in [1]; 112% in test [2]; 69% in test [3]; 89% in test [4]; 44% in test [5]; 77% in [6]. Moreover, the residual activity turned out to be 66% in test [7], 107% in test [8], 73% in [9] and 84% in [10].
For the compound `N#C/C(=C(\N)Sc1ccc(N)cc1)c1ccccc1C(F)(F)F`, the residual activity was 79% in test [1]; 93% in test [2]; 100% in test [3]; 88% in test [4]; 73% in [5]; 83% in test [6]. The residual activity is 38% in test [7], 62% in test [8], 59% in test [9] and 65% in test [10].
Turning to `O=C(Nc1cccc(Nc2nccc(Nc3cccc(C(F)(F)F)c3)n2)c1)C1CC1`, the residual activity in test [1] was found to be 59%; in [2], 84%; in test [3], 68%; in [4] it was 59%; in test [5], 67%; in [6], 59%. Also, the residual activity was determined as 6% in test [7], 45% in [8], 3% in test [9] and 55% in [10].
